Screening data from PubChem BioAssay.
This is a sample that favours compounds with a hit; in the whole collection about 9.4% have one here.
ALDH1A1 inh: qHTS Assay for Inhibitors of Aldehyde Dehydrogenase 1 (ALDH1A1); Aldehyde dehydrogenase 1A1 (Homo sapiens), P00352; 220,000 tested, 7.3% active; Purified ALDH1A1, NADH fluorescence, propionaldehyde substrate; AID 1030, 2008; Potency, µM (series often up to 75.3 µM), for inactives: at the highest dose activity, negative = inhibition, usual class: inhibitors; active = well fitted inhibition curve with a large enough effect, not every such curve was filed as active; inconclusive = small, poorly fitted or top-dose-only effect, or another doubt; inactive = no such curve, though single readings can be large or run the other way;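 also: potency is read from the fitted curve at half-maximal effect; plate controls were no enzyme wells and a reference inhibitor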
Target sequence (P00352 whole entry, looked up): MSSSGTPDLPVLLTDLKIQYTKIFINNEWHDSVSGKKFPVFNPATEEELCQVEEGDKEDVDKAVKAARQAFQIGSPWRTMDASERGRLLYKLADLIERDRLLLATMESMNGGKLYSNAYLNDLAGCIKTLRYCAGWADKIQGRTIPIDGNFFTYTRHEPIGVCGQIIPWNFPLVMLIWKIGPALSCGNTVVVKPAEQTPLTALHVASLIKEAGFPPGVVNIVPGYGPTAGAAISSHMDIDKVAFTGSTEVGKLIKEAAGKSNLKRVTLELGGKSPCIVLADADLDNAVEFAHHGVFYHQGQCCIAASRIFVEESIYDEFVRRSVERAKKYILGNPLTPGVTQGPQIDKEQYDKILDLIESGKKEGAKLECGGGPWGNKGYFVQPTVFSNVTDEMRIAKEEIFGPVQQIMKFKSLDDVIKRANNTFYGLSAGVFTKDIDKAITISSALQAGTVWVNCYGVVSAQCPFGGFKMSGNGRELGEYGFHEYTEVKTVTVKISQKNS
HTT cytoprotect: qHTS Multiplex Assay to Identify Dual Action Probes in a Cell Model of Huntington: Cytoprotection (ATP); PC12 HTT-Q103 induced, cytoprotection, ATP luminescence, 40 h; Potency, µM (titrated, usually from 56.4 µM), for inactives: cytoprotection (ATP increase), hits mostly activators; 230,000 tested, 0.14% active; also: potency is read from the fitted curve at half-maximal effect; % of control where 0% means no effect; nearly all actives have a fitted effect of over 45% in size
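Compounds added alongside 100 nM tebufenozide, which induces toxic Q103 huntingtin exon 1-GFP in stable PC12 cells; surviving cells quantified by luminescent ATP measurement. Medium: phenol red-free DMEM, 5% equine and 5% calf serum.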
IMPase cell inh: qHTS Assay for Identifying the Cell-Membrane Permeable IMPase Inhibitors. Inositol monophosphatase 1 (Rattus norvegicus), P97697. CHO-M1 cells, IP1 accumulation, HTRF TR-FRET ratio. inhibition (IP1 accumulation), % at 46.1 µM. 120,000 tested, under 10 active; active = well fitted curve in the direction sought with a large enough effect in the signal ratio, not every such curve was filed as active; inconclusive = small, poorly fitted or top-dose-only effect, or a change in a side signal; inactive = no such curve, though single readings can be large or run the other way; the % refers to the signal ratio;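 also: cells stimulated with carbachol in lithium chloride buffer; plate controls were DMSO basal wells for no effect and reference inhibitor wells for full effect; higher means more IMPase inhibition seen as more IP1 and lower FRET ratio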
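In this qHTS, compounds (final up to 46 uM) act on CHO-M1 cells that are then activated through the M1 receptor with carbachol, in pH 7.4 buffer containing 50 mM LiCl, for 30 min. IP1 accumulation is quantified by the IP-One immunoassay.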
IMPase Li cell: qHTS Assay for Identifying the Cell-Membrane Permeable IMPase Inhibitors: Potentiation with Lithium. CHO-M1 cells, IP1 TR-FRET (IP-One), carbachol + lithium. Potency, µM (top dose mostly 59.4 µM), for the others: at the highest dose activity, negative = IMPase inhibition, usual class: inhibitors. 210,000 tested, 0.35% active;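 also: IP1 builds up when IMPase is blocked and the TR-FRET signal falls; potency is read from the fitted curve at half-maximal effect; plate controls were basal vehicle for no effect and high inhibitor control for full effect; nearly all actives have a fitted effect of over 50% in size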
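Readout is a homogeneous TR-FRET IP1 immunoassay (Ex 320, Em 665 and 620), where raised cytosolic IP1 lowers signal. Cells were CHO-M1 treated 30 min at 37C with test compounds plus a little lithium; AC50 values came from Hill-equation fitting.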
HPGD block: qHTS Assay for Inhibitors of HPGD (15-Hydroxyprostaglandin Dehydrogenase) | 15-hydroxyprostaglandin dehydrogenase [NAD(+)] (Homo sapiens), P15428 | purified HPGD, NADH fluorescence kinetic, PGE2 substrate | 150,000 tested, 4.3% active | Potency, µM, for the others: at the top dose activity change, negative = inhibition, usual class: inhibitors | AID 894, 2007; active = well fitted inhibition curve with a large enough effect, not every such curve was filed as active; inconclusive = small, poorly fitted or top-dose-only effect, or another doubt; inactive = no such curve, though single readings can be large or run the other way; also: potency is read from the fitted curve at half-maximal effect; % is scaled to controls: 0 for no effect and ±100 for the full control effect
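20 nM HPGD preincubated 15 min at room temperature with compound in 50 mM Tris-HCl pH 8, 0.01% Tween 20. Started with 1 mM NAD+ and 30 uM prostaglandin E2; NADH fluorescence (360/450 nm) read 5 times over 30-s intervals, last minus first.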
HTT aggregate: qHTS Multiplex Assay to Identify Dual Action Probes in a Cell Model of Huntington: Aggregate Formation (GFP); PC12 HttQ103-GFP aggregates, Acumen cytometry, 40 h; 220,000 tested, 1.1% active; AID 1688, 2009; Potency, µM (series often up to 46.1 µM), without a hit: top-dose activity change, negative = inhibition, most hits filed as inhibitors; also: potency is read from the fitted curve at half-maximal effect; % is scaled to controls: 0 for no effect and ±100 for the full control effect; nearly all actives have a fitted effect of over 60% in size
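Inducible Q103 Huntingtin exon 1–GFP PC12 line, 1500 cells/well in phenol red free DMEM with 5% equine and 5% calf serum. Tebufenozide 100 nM induced expression; compounds titrated; aggregates quantified by cytometry.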
An asterisk follows results filed as active; ? = inconclusive; · = not tested or not shown; [ ] = dose if it differs, or a comment. Unless noted, calls follow the shape of the dose curve; as a rule, active = well fitted curve in the direction sought with a large enough effect; inconclusive = small, poorly fitted or top-dose-only effect, or another doubt; inactive = no such curve, though single readings can be large; an effect the other way counts as inactive or inconclusive.

SMILES | ALDH1A1 inh | HTT cytoprotect | IMPase cell inh | IMPase Li cell | HPGD block | HTT aggregate
O=C(Nc1cccc(F)c1)C1CCN(c2nnnn2-c2ccccc2)CC1 | 22µM* | 19% | 7 | 0%[38.3 µM] | -10% | 2%
O=C(NC(=S)NNC(=O)[C@H]1C[C@@H]1c1ccccc1)c1ccc(F)cc1 | 25µM* | -5%[10 µM] | · | · | · | -6%[9.22 µM]
CCOc1ccc2cc(C(=O)c3ccccc3)c(=O)oc2c1 | ? | · | · | 25µM* | -17% | 5%
O=C(c1csnn1)N1CCC2(CCCN(Cc3ccccc3)C2)CC1 | 0% | 3% | · | 22% | -6% | ·
O=C(Nc1ccc(F)cc1)C1=CC(=O)N2CCN=C2S1 | 16µM* | 24%[10 µM] | · | 11% | · | 11%
CC1CCN(c2nc3c(c(=O)n(C)c(=O)n3C)n2CCSc2nc3ccccc3s2)CC1 | ? | 1%[0.074 µM] | 8 | 17%[38.3 µM] | -9% | -2%
CN(C)c1ccnc(Oc2ccc(C(C)(C)C)cc2)c1C#N | ? | -9%[10 µM] | -10[1.84 µM] | 29%[38.3 µM] | 35µM* | -28%
Cn1nc(C(=O)NC2CCCCC2)c2ccccc2c1=O | ? | -15% | 0 | -6%[38.3 µM] | -9% | ?
CCNc1nc(NCC)nc(N(n2cnnc2)S(=O)(=O)c2ccc(C)cc2)n1 | ? | -3%[10 µM] | · | -3% | -5% | ?
COc1ccc2c(c1)C(=O)[C@H](OC(=O)N[C@H]1CCCc3ccccc31)[C@@H](c1ccc(OC)c(Br)c1)O2 | ? | 26% | · | 5% | -10% | ·
C[C@H]1Cc2c(-c3ccccc3)nc3c(c2CO1)CN(C(=O)C1CCCCC1)CC3 | -1%[13.5 µM] | -2%[10 µM] | · | 10% | -4% | ·
CCN(CC)c1ccc(/C=C(/C#N)C(=O)NC(C)C)o1 | 10µM* | 8%[10 µM] | · | 51% | · | 4%[9.22 µM]
CCS(=O)(=O)N1CCN(C(=O)c2ccco2)CC1 | 0% | 22% | 3 | 21%[38.3 µM] | -4% | -25%
COC(=O)C1=C(C)NC(C)=C(C(=O)OCCN2CCN(C(c3ccccc3)c3ccccc3)CC2)C1c1cccc([N+](=O)[O-])c1 (configuration not stated) | · | -69% | · | · | · | -26%
C/C(=N\Nc1ccc(F)cc1F)c1ccc(N2CCOCC2)cc1 | 16µM* | 1%[10 µM] | · | 19% | · | 10%
c1ccc(-c2csc(NNC3=NCCCCC3)n2)cc1 | 32µM* | -3%[10 µM] | 11 | 38%[38.3 µM] | ? | -6%
COc1ccc(N2CCN(C(c3cc4cc(C)ccc4[nH]c3=O)c3nnnn3Cc3ccccc3)CC2)cc1 (configuration not stated) | 14µM* | 23%[10 µM] | -5 | 7%[38.3 µM] | -20% | 2%
Cc1ccc(/C=C/C(=O)NCc2cccs2)o1 | 4µM* | 5%[10 µM] | · | 12% | · | ?
CC(C)CCNC(=O)CC1Nc2c3ccccc3nc(=S)n2C1=O (configuration not stated) | -1% | 27% | ? | -22%[38.3 µM] | -9% | 16%[1.84 µM]
CCN(CC(=O)Nc1ccc2c(c1)OCO2)Cc1nc2ccccc2c(=O)[nH]1 | ? | -6% | 6 | -4%[38.3 µM] | -6% | 4%
Cc1ccc(C(=O)Oc2ccc3c(c2)ncn3C)cc1 | -13% | -35% | -7 | 11%[38.3 µM] | 7.9µM* | 5%
Cc1cc(O)c(Oc2cc(C)cc(O)c2O)c(O)c1 | 8.9µM* | -18%[10 µM] | · | 6% | · | 1%[9.22 µM]
Cc1cccc(C)c1NC(=O)CCCCCC1NC(=O)NC1C (configuration not stated) | -2% | -30% | · | 0% | · | 10%
